# In the supplement of paper PMC6411743:
# ± gives the standard deviation of the averaged measurements. Of roughly 6,500 targets only a part is listed; those with the largest changes were picked by preference.
# Assays:
# Assay in all cases: NP40-soluble protein abundance relative to vehicle (solubility fold change) (ratio); higher = more soluble protein in presence of ATP
# [1] = molecular target: A0A075B6F5|F5GXR6|Q8IUG5|Q8IUG5-2 (UniProt Q8IUG5)
# Outline: (§1)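 Each value is a fold change relative to the detergent-processed vehicle, calculated per replicate from vsn-normalised intensities. Jurkat crude lysate received eight concentrations (0.1 to 10 mM) for 10 min at room temperature and 3 min at 37 °C, then was solubilised in 0.8% NP40 with benzonase (60 min, 4 °C). The ultracentrifuged supernatant was TMT-labelled and run by LC-MS/MS in three independent experiments.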
# [2] = molecular target: A0A087WTM7|P04114 (UniProt P04114)
# Outline: as §1
# [3] = molecular target: T1, A0A087WV29|Q9H0A0 (UniProt Q9H0A0)
# T1 sequence (whole entry): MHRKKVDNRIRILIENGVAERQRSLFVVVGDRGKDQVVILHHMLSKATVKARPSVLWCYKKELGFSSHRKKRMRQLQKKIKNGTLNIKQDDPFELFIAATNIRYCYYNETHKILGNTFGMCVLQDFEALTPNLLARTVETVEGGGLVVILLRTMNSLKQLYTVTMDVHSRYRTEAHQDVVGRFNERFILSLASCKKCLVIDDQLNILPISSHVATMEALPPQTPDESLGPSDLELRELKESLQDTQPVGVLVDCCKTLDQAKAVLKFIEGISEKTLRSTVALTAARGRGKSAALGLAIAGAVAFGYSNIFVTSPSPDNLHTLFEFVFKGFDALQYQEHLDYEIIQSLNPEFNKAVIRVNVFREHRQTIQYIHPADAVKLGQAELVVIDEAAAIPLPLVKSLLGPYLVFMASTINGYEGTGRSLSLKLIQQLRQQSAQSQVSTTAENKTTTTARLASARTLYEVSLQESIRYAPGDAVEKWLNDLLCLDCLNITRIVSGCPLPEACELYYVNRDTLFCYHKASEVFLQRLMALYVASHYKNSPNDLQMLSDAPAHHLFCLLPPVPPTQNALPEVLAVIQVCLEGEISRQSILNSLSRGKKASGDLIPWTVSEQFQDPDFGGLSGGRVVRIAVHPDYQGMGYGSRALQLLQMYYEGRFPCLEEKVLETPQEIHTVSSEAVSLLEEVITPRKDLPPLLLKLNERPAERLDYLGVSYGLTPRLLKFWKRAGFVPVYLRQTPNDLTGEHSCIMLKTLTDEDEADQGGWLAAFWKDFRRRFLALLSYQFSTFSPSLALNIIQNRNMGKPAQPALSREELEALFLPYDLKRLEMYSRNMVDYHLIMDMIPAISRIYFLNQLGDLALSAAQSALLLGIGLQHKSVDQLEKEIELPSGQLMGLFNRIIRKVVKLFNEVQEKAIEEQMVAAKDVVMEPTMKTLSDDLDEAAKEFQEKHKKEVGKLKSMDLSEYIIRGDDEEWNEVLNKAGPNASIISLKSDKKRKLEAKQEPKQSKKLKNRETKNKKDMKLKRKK
# Outline: as §1
# [4] = molecular target: T2, A0A087WVA8|Q8IWB9|Q8IWB9-2 (UniProt Q8IWB9)
# T2 sequence (whole entry): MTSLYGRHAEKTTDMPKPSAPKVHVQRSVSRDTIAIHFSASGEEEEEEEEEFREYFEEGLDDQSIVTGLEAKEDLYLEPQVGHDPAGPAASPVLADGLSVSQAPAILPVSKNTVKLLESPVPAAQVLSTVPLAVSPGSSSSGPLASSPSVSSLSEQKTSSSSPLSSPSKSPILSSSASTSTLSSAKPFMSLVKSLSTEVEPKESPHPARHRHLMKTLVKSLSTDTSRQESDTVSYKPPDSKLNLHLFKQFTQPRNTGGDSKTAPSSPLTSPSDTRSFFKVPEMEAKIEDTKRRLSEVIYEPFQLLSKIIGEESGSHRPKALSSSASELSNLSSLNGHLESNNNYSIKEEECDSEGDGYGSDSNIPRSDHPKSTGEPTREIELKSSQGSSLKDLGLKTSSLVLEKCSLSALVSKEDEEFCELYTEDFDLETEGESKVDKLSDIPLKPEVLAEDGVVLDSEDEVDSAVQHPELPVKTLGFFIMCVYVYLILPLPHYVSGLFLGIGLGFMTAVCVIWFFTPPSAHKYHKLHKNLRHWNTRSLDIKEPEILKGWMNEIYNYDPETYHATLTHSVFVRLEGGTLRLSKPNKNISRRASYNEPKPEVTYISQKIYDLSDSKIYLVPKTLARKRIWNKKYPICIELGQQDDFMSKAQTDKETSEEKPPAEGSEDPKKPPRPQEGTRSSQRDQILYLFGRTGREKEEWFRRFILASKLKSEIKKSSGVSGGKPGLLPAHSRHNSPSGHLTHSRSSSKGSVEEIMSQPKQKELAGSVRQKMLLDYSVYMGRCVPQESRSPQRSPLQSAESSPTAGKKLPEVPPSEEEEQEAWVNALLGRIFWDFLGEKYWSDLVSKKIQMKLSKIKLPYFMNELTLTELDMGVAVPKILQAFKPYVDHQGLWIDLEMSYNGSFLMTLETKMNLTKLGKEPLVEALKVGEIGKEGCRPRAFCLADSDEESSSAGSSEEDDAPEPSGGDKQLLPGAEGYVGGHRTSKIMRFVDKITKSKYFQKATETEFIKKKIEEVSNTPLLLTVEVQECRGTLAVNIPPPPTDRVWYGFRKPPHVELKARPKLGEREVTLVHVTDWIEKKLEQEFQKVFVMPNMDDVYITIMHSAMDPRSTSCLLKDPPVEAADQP
# Outline: as §1
# [5] = molecular target: A0A087WWP8 (UniProt Q5VWQ0)
# Outline: as §1
# [6] = molecular target: T3, A0A087WWS1|Q96FV9 (UniProt Q96FV9)
# T3 sequence (whole entry): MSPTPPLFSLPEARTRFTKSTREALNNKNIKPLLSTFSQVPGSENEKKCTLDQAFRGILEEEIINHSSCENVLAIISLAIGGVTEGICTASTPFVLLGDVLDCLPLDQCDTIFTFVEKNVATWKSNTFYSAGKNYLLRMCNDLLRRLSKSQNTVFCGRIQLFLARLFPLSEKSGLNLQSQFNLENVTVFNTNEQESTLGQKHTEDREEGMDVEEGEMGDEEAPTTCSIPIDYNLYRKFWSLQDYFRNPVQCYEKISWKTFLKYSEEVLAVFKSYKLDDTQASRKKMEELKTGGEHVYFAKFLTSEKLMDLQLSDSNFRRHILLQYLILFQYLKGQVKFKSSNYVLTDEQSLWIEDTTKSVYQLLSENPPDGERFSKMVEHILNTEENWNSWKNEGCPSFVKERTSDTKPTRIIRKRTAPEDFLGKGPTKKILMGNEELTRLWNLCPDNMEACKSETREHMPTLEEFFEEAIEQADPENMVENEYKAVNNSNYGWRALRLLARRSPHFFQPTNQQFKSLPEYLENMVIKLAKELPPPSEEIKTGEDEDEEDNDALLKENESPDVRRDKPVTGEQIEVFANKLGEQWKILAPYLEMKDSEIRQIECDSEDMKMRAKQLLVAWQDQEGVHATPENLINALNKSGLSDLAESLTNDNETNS
# Outline: as §1
# [7] = molecular target: A0A087WXC5|O95299|H7C2X4 (UniProt O95299)
# Outline: as §1
# [8] = molecular target: A0A087WY00|F8W6H6|Q9Y4I1|Q9Y4I1-2|Q9Y4I1-3|G3V394 (UniProt Q9Y4I1)
# Outline: as §1
# [9] = molecular target: T4, A0A087WYG2|E9PFH7|Q9UPT6 (UniProt Q9UPT6)
# T4 sequence (whole entry): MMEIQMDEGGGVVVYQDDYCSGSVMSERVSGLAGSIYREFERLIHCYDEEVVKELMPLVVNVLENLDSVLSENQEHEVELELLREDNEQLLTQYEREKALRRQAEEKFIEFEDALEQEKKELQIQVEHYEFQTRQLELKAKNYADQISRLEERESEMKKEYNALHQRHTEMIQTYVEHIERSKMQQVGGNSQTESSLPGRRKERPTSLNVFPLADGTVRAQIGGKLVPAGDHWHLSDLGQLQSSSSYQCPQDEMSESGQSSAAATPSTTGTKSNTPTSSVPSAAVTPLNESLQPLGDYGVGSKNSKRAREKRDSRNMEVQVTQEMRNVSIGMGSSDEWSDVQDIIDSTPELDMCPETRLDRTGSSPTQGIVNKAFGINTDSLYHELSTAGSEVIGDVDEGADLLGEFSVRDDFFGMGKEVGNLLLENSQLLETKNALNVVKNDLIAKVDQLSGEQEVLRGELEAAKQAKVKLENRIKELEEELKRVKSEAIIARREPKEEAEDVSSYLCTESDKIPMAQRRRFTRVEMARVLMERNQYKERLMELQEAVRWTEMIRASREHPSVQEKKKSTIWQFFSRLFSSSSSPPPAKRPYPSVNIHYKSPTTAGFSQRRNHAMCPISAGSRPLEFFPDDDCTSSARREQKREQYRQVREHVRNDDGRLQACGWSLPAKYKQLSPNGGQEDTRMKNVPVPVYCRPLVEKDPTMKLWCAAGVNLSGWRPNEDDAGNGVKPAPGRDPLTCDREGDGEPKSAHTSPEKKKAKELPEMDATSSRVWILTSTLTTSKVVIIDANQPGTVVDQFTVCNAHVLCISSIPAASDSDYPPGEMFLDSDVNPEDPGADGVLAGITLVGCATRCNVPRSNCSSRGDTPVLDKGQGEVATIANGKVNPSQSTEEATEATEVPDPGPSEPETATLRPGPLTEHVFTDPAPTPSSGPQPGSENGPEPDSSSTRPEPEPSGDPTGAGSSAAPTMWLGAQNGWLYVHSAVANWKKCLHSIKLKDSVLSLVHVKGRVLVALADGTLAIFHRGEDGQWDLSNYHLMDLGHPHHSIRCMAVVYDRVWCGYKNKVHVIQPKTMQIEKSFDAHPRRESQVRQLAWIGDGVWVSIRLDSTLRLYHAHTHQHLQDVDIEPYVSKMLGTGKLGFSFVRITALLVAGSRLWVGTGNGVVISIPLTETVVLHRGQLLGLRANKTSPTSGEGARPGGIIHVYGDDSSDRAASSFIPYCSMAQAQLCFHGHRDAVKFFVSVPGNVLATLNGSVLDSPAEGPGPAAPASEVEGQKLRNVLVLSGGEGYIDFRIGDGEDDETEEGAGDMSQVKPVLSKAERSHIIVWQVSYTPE
# Outline: as §1
# Sequence of A0A087WXC5|O95299|H7C2X4 (O95299 whole entry, one chain of several): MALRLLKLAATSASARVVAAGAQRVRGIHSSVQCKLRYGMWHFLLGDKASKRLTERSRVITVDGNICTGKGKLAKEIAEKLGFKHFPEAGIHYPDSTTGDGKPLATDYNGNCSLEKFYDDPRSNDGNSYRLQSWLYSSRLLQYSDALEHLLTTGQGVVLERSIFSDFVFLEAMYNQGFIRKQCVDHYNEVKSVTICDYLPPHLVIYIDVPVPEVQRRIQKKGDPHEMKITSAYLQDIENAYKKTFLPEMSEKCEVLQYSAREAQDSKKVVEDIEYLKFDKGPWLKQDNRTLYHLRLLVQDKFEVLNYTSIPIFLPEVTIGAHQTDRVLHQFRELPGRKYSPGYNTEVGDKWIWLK
# Sequence of A0A087WY00|F8W6H6|Q9Y4I1|Q9Y4I1-2|Q9Y4I1-3|G3V394 (Q9Y4I1 whole entry, one chain of several): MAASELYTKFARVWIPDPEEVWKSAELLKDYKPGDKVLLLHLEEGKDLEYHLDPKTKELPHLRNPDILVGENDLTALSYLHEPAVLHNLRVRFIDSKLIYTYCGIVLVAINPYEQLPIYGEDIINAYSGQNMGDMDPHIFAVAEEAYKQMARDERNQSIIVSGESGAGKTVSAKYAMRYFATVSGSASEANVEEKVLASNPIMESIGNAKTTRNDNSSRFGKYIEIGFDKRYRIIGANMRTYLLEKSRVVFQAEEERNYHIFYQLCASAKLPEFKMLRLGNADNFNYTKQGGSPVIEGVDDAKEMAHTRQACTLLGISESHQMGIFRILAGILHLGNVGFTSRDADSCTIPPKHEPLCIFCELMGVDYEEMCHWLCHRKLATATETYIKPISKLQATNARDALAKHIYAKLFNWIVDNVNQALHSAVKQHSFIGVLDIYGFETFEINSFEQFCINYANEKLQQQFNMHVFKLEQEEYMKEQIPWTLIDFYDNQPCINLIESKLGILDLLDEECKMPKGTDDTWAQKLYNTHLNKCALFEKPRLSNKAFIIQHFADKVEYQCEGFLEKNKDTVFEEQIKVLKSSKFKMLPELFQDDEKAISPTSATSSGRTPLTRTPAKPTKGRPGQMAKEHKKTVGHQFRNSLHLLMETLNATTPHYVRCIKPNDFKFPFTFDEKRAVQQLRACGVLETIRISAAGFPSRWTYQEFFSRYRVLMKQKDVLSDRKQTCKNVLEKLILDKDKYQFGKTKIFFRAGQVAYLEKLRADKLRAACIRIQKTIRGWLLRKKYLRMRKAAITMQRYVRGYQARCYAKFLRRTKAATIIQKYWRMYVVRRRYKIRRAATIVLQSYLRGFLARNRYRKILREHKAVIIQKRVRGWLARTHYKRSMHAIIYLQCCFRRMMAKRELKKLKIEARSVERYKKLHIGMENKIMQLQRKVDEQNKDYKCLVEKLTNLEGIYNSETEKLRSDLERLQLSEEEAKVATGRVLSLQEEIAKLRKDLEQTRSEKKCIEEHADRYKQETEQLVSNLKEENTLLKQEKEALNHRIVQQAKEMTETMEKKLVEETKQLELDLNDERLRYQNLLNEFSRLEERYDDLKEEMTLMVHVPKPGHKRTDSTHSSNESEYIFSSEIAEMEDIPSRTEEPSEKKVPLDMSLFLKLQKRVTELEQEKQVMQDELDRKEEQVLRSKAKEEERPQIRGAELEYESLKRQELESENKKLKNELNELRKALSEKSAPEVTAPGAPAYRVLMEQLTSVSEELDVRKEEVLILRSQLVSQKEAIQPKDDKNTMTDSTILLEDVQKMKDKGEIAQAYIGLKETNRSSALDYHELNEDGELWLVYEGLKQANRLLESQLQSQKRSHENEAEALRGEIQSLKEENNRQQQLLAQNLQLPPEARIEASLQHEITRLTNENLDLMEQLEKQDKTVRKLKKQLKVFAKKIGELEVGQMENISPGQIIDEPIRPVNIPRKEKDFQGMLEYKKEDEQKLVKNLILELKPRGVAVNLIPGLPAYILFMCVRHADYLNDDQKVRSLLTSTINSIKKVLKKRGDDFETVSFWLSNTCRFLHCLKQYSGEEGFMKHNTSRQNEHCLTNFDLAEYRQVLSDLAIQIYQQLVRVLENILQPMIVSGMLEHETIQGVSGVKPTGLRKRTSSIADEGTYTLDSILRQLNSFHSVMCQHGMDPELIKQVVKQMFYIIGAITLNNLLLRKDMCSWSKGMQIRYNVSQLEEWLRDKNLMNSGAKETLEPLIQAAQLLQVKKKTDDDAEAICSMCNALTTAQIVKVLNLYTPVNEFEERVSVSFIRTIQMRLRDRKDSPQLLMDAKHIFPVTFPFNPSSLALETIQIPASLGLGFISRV
# Sequence of A0A075B6F5|F5GXR6|Q8IUG5|Q8IUG5-2 (Q8IUG5 whole entry, one chain of several): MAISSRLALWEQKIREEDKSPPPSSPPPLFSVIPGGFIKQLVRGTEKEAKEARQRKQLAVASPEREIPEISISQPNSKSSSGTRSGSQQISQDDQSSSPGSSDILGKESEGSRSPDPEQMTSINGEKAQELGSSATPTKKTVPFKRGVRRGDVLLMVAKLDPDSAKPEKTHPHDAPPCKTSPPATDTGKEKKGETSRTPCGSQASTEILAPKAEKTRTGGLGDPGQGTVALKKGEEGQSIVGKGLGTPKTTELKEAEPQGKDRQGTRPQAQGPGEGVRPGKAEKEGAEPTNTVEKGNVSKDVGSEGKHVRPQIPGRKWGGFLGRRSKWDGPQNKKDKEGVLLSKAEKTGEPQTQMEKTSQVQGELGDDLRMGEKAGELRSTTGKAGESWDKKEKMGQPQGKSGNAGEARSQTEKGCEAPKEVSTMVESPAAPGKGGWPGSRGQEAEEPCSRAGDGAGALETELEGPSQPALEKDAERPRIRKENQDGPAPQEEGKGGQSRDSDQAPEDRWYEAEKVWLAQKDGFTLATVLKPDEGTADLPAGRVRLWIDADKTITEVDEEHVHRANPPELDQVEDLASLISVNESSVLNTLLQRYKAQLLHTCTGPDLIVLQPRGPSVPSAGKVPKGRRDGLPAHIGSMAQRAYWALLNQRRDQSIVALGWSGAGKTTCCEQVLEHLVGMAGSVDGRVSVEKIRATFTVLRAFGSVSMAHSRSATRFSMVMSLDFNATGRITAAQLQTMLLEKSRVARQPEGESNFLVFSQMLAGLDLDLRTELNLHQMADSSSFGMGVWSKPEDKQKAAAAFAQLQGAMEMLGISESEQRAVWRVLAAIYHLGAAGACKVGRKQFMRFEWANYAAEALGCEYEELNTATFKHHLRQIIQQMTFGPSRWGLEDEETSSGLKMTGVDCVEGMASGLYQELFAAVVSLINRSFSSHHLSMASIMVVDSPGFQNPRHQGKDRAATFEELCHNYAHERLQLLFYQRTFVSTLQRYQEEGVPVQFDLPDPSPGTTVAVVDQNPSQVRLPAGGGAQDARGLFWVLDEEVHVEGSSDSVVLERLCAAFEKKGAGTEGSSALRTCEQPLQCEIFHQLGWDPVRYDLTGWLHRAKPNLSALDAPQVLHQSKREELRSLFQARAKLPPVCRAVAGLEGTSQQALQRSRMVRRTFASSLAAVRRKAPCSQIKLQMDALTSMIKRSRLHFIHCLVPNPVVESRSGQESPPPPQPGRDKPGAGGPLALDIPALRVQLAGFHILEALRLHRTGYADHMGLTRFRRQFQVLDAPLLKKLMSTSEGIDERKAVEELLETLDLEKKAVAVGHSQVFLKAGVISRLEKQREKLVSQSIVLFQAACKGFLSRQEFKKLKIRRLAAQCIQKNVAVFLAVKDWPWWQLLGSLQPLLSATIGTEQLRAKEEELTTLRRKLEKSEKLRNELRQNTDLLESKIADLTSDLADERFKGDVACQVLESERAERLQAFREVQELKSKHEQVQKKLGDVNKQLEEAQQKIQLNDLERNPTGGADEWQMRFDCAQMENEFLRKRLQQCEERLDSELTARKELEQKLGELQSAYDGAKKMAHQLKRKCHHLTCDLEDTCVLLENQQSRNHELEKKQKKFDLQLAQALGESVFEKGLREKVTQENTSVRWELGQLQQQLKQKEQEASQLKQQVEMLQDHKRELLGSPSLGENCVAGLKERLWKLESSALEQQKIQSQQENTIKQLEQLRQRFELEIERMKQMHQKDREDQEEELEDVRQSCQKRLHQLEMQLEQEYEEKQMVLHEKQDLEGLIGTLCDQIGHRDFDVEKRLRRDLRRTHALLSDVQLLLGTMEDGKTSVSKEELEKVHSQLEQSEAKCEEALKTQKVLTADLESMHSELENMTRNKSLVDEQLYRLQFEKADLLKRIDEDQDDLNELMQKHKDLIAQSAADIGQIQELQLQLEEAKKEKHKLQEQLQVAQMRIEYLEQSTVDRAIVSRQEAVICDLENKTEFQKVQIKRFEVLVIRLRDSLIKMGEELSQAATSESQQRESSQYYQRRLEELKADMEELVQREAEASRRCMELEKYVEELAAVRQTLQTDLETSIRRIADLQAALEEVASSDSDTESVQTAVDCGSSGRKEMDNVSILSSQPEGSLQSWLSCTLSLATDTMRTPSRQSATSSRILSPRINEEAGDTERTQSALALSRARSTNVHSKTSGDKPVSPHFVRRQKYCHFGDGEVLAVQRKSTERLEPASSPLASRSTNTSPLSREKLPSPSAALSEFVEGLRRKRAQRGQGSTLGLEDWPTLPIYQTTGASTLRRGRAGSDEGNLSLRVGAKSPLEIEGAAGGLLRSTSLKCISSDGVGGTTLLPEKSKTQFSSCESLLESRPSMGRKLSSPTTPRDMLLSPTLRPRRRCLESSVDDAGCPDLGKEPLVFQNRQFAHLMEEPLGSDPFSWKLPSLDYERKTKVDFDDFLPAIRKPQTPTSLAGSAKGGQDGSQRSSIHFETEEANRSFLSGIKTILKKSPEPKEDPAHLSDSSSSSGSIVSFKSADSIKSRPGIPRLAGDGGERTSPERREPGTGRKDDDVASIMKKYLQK
smiles,measurement,setting,value
Nc1ncnc2c1ncn2[C@@H]1O[C@H](COP(=O)(O)OP(=O)(O)OP(=O)(O)O)[C@@H](O)[C@H]1O [adenosine triphosphate],NP40-soluble protein abundance,[1]; concentration: 1mM,0.986 ± 0.023
same,NP40-soluble protein abundance,[1]; concentration: 2mM,0.927 ± 0.014
same,NP40-soluble protein abundance,[1]; concentration: 4mM,1.1 ± 0.016
same,NP40-soluble protein abundance,[1]; concentration: 6mM,1.06 ± 0.022
same,NP40-soluble protein abundance,[1]; concentration: 8mM,1.14 ± 0.13
same,NP40-soluble protein abundance,[1]; concentration: 10mM,1.18 ± 0.18
same,NP40-soluble protein abundance,[2]; concentration: 1mM,1.09 ± 0.039
same,NP40-soluble protein abundance,[2]; concentration: 2mM,1.05 ± 0.029
same,NP40-soluble protein abundance,[2]; concentration: 4mM,0.98 ± 0.11
same,NP40-soluble protein abundance,[2]; concentration: 6mM,0.965 ± 0.086
same,NP40-soluble protein abundance,[2]; concentration: 8mM,0.976 ± 0.082
same,NP40-soluble protein abundance,[2]; concentration: 10mM,0.989 ± 0.074
same,NP40-soluble protein abundance,[3]; concentration: 1mM,1.2 ± 0.1
same,NP40-soluble protein abundance,[3]; concentration: 2mM,1.37 ± 0.1
same,NP40-soluble protein abundance,[3]; concentration: 4mM,1.59 ± 0.11
same,NP40-soluble protein abundance,[3]; concentration: 6mM,1.69 ± 0.18
same,NP40-soluble protein abundance,[3]; concentration: 8mM,2.15 ± 0.14
same,NP40-soluble protein abundance,[3]; concentration: 10mM,2.32 ± 0.22
same,NP40-soluble protein abundance,[4]; concentration: 1mM,1.02 ± 0.043
same,NP40-soluble protein abundance,[4]; concentration: 2mM,0.975 ± 0.072
same,NP40-soluble protein abundance,[4]; concentration: 4mM,0.984 ± 0.062
same,NP40-soluble protein abundance,[4]; concentration: 6mM,0.982 ± 0.024
same,NP40-soluble protein abundance,[4]; concentration: 8mM,0.973 ± 0.07
same,NP40-soluble protein abundance,[4]; concentration: 10mM,0.993 ± 0.052
same,NP40-soluble protein abundance,[5]; concentration: 1mM,1.48 ± 0.058
same,NP40-soluble protein abundance,[5]; concentration: 2mM,1.53 ± 0.045
same,NP40-soluble protein abundance,[5]; concentration: 4mM,1.61 ± 0.043
same,NP40-soluble protein abundance,[5]; concentration: 6mM,1.68 ± 0.048
same,NP40-soluble protein abundance,[5]; concentration: 8mM,1.68 ± 0.069
same,NP40-soluble protein abundance,[5]; concentration: 10mM,1.69 ± 0.063
same,NP40-soluble protein abundance,[6]; concentration: 1mM,1.509 ± 0.011
same,NP40-soluble protein abundance,[6]; concentration: 2mM,1.65 ± 0.068
same,NP40-soluble protein abundance,[6]; concentration: 4mM,1.89 ± 0.099
same,NP40-soluble protein abundance,[6]; concentration: 6mM,2.14 ± 0.2
same,NP40-soluble protein abundance,[6]; concentration: 8mM,2.31 ± 0.075
same,NP40-soluble protein abundance,[6]; concentration: 10mM,2.4 ± 0.13
same,NP40-soluble protein abundance,[7]; concentration: 1mM,1.03 ± 0.024
same,NP40-soluble protein abundance,[7]; concentration: 2mM,1.02 ± 0.033
same,NP40-soluble protein abundance,[7]; concentration: 4mM,0.982 ± 0.034
same,NP40-soluble protein abundance,[7]; concentration: 6mM,1 ± 0.022
same,NP40-soluble protein abundance,[7]; concentration: 8mM,1.02 ± 0.023
same,NP40-soluble protein abundance,[7]; concentration: 10mM,1 ± 0.034
same,NP40-soluble protein abundance,[8]; concentration: 1mM,2.94 ± 0.086
same,NP40-soluble protein abundance,[8]; concentration: 2mM,2.89 ± 0.071
same,NP40-soluble protein abundance,[8]; concentration: 4mM,2.94 ± 0.14
same,NP40-soluble protein abundance,[8]; concentration: 6mM,2.96 ± 0.19
same,NP40-soluble protein abundance,[8]; concentration: 8mM,2.96 ± 0.088
same,NP40-soluble protein abundance,[8]; concentration: 10mM,2.84 ± 0.062
same,NP40-soluble protein abundance,[9]; concentration: 1mM,0.979 ± 0.055
same,NP40-soluble protein abundance,[9]; concentration: 2mM,0.996 ± 0.054
same,NP40-soluble protein abundance,[9]; concentration: 4mM,0.993 ± 0.097
same,NP40-soluble protein abundance,[9]; concentration: 6mM,0.988 ± 0.094
same,NP40-soluble protein abundance,[9]; concentration: 8mM,0.959 ± 0.066
same,NP40-soluble protein abundance,[9]; concentration: 10mM,0.956 ± 0.029
